# PubChem BioAssay (NCATS)
# Values joined by “and” are separate entries in the source; they are usually repeats but may differ in a detail not shown here. Equal values may be shown once. Results filed as inconclusive are left out. Where a call stands in place of a potency, no number is given. Active and inactive are the calls of the source. The call rests on the fitted dose curve; in most records, active means well fitted curve in the direction sought with a large enough effect; inconclusive means small, poorly fitted or top-dose-only effect, or another doubt; inactive means no such curve, though single readings can be large; an effect the other way counts as inactive or inconclusive.
# Columns and labels:
# [1] = tested on: Zika virus NS2B-NS3 protease (unlinked); assay: Optimization of GU AMC qHTS for Zika virus inhibitors: Unlinked NS2B-NS3 protease assay (AID 1347151); settings: recombinant ZIKV NS2B-NS3 protease, fluorogenic AMC substrate; series mostly up to 52.5 µM; further: nearly all actives have a fitted effect of over 80% in size; further: potency means the concentration at half of the fitted maximal effect
# Procedure, shortened: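 Unlinked protease (25 nM final); buffer 10 mM Tris-HCl pH 8.0 + 0.01% Tween 20; AMC substrate; 15 min RT, dark; Δfluorescence normalized to no-inhibitor/no-enzyme controls; 4-parameter Hill fit.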
# [2] = tested on: Zika virus NS2B-NS3 protease; assay: Primary screen GU AMC qHTS for Zika virus inhibitors (AID 1347154); settings: Zika NS2B-NS3 unlinked protease, AMC fluorogenic substrate; series mostly up to 54.1 µM; further: nearly all actives have a fitted effect of over 70% in size; further: potency means the concentration at half of the fitted maximal effect
# Procedure, shortened: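 Unlinked Zika NS2B hydrophilic domain–NS3 protease complex at 25 nM in 10 mM Tris-HCl pH 8.0, 0.01% Tween 20, with an AMC peptide substrate. Fluorescence change (340/450 nm) over 15 min at room temperature, normalized to controls, fitted to 4-parameter Hill.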
# [3] = target: N-terminal Xaa-Pro-Lys N-methyltransferase 1 (Homo sapiens) (UniProt Q9BV86); assay: qHTS Assay for Inhibitors of N-terminal methyltransferase 1 (NTMT1): LOPAC validation of the NTMT1 SAHH-coupled ThioGlo3 Assay (AID 1347143); settings: recombinant NTMT1, SAHH-coupled ThioGlo3 fluorescence; series mostly up to 114 µM;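 further: SAH from peptide methylation measured as thiol fluorescence via SAHH coupling and ThioGlo3; nearly all actives have a fitted effect of over 70% in size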; further: potency means the concentration at half of the fitted maximal effect
# N-terminal Xaa-Pro-Lys N-methyltransferase 1 (Homo sapiens), sequence (Q9BV86 whole entry, looked up): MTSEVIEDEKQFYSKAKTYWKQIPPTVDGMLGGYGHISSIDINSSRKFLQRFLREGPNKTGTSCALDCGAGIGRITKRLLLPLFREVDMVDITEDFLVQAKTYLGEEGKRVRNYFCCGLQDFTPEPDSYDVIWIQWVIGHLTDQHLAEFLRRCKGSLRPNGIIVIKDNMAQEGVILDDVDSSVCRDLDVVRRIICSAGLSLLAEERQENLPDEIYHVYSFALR
# Procedure, shortened: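 Steps: dispense 125nM NTMT1; pin-transfer test compounds at several concentrations, with 1uM RCC1-6 peptide as control; incubate 1 min; start with reagent holding 100uM SAM, 10uM SAHH, 15uM ThioGlo3; read at 0 and 30 min.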
# Furin (Homo sapiens) = Furin (Homo sapiens) (UniProt P09958); assay: Furin counterscreen qHTS for Zika virus inhibitors (AID 1347149); settings: furin enzymatic counterscreen, fluorogenic substrate; series mostly up to 57.5 µM; further: nearly all actives have a fitted effect of over 70% in size; further: potency means the concentration at half of the fitted maximal effect
# Furin (Homo sapiens), sequence (P09958 whole entry, looked up): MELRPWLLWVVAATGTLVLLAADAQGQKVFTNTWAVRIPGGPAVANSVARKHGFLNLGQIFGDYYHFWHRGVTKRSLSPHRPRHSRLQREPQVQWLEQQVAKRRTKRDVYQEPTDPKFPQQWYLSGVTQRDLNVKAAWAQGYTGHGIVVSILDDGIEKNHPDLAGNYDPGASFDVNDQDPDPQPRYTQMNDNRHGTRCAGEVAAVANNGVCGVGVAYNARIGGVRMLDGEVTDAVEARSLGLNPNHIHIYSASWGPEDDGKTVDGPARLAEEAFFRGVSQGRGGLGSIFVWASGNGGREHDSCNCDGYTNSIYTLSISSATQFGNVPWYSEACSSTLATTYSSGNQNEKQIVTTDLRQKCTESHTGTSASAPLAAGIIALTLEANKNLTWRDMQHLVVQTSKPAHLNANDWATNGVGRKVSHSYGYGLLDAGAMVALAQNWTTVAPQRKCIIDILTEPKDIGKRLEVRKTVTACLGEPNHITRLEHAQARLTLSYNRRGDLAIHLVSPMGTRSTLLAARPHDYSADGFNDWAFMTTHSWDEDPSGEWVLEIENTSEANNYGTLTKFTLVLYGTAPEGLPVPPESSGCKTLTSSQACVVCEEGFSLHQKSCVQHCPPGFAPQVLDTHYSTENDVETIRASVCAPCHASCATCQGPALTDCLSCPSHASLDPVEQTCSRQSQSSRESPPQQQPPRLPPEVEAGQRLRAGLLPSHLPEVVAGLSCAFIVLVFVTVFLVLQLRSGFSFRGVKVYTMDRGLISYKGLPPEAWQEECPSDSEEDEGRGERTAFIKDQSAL
# Procedure, shortened: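 Counterscreen measures cleavage of 2 microM BOC-RVRR-AMC, below its ~15 microM Km, by 5 nM full-length human furin at pH 7.0 after a 15-min compound preincubation. Inhibition derives from the 15-min fluorescence increase at 37C.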
# [4] = tested on: Zika virus NS2B-NS3 protease (unlinked complex); assay: Confirmatory screen GU AMC qHTS for Zika virus inhibitors (AID 1347153); settings: Recombinant NS2B-NS3 protease, AMC substrate fluorescence; series mostly up to 57.1 µM; further: nearly all actives have a fitted effect of over 70% in size
# Procedure, shortened: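 Compounds were preincubated 15 min at room temperature with 25 nM noncovalent NS2B-NS3 protease at pH 8.0; AMC substrate added at 10 microM and 15-min fluorescence gain (340/450 nm) converted to percent inhibition, fitted 4-parameter.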
# [5] = tested on: Zika virus NS2B-NS3 protease (unlinked complex); assay: Primary screen GU Rhodamine qHTS for Zika virus inhibitors: Unlinked NS2B-NS3 protease assay (AID 1347159); settings: Recombinant ZIKV NS2B-NS3 protease, Rhodamine110 substrate fluorescence; series mostly up to 107 µM; further: nearly all actives have a fitted effect of over 60% in size; further: potency means the concentration at half of the fitted maximal effect
# Procedure, shortened: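 Percent inhibition came from the 15-min rise in Rhodamine110 fluorescence (1.5 microM substrate, ~15% conversion), normalized to no-inhibitor and no-enzyme wells and Hill-fitted. Unlinked protease, 25 nM, pH 8.0 Tris buffer; compounds up to 114 microM, 15-min preincubation.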
# [6] = tested on: Zika virus NS2B-NS3 protease (linked construct); assay: Primary screen NINDS Rhodamine qHTS for Zika virus inhibitors (AID 1347160); settings: purified NS2B-NS3 protease, Rhodamine110 substrate fluorescence; series mostly up to 57.1 µM; further: nearly all actives have a fitted effect of over 55% in size
# Procedure, shortened: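 Rhodamine110-peptide cleavage (1.5 µM substrate) by 25 nM linked NS2B-NS3 enzyme at pH 8.0 (Tris, Tween 20), after 15 min RT preincubation with compounds; 15-min fluorescence change normalized to controls and Hill-fitted.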
# [7] = tested on: Zika virus NS2B-NS3 protease (linked construct); assay: Confirmatory screen NINDS AMC qHTS for Zika virus inhibitors (AID 1347152); settings: Purified linked NS2B-NS3, AMC substrate fluorescence; series mostly up to 56.6 µM; further: nearly all actives have a fitted effect of over 70% in size; further: potency means the concentration at half of the fitted maximal effect
# Procedure, shortened: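 Enzyme (1 nM, linked construct) was preincubated with compound for 15 minutes at room temperature in 10 mM Tris-HCl pH 8.0 with 0.01% Tween 20. Bz-Nle-Lys-Arg-Arg-AMC was then added to 10 microM, and AMC fluorescence was recorded immediately and after 15 minutes.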
# [8] = Confirmatory screen GU Rhodamine qHTS for Zika virus inhibitors qHTS (AID 1347157); settings: purified enzyme assay, Rhodamine110 substrate fluorescence, 15 min; series mostly up to 114 µM; further: nearly all actives have a fitted effect of over 70% in size; further: potency means the concentration at half of the fitted maximal effect
# Procedure, shortened: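 Buffer 10 mM Tris-HCl pH 8.0, 0.01% Tween 20. Unlinked protease 25 nM; compound preincubation 15 min, RT, protected from light. Substrate Rhod110, 1.5 microM; ~15% conversion in 15 min.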
# [9] = ZIKV-mCherry secondary qHTS for Zika virus inhibitors (AID 1347158); settings: Vero cells, ZIKV-mCherry infection imaging, 48-72 h; series mostly up to 32.6 µM; further: potency means the concentration at half of the fitted maximal effect
# Procedure, shortened: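 This orthogonal imaging screen measured ZIKV-mCherry infection of Vero cells exposed to compound, MOI 1, 48-72 h. Percent infection came from segmented nuclei scored mCherry-positive above 3 SD of negative controls.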
compound,measurement,setting,value
NC[C@H](O)c1ccc(O)c(O)c1,Potency,[1],inactive
same,Potency,[2],10.2 µM (active) and 11.9 µM (active)
CCCC(CCC)C(=O)O,Potency,[3],inactive
same,Potency,[1],inactive
same,Potency,[2],inactive
NC(=O)C1CCCc2c1[nH]c1ccc(Cl)cc21 (configuration not stated),Potency,[2],inactive
NCCc1ccc(O)c(O)c1,Potency,[3],44.7 µM (active)
same,Potency,[2],inactive
O=C(O)COCCN1CCN(C(c2ccccc2)c2ccc(Cl)cc2)CC1 (configuration not stated),Potency,[1],inactive
same,Potency,[2],inactive
c1ccc([C@H]2CN3CCSC3=N2)cc1,Potency,[3],inactive
same,Potency,[1],inactive
same,Potency,[2],inactive
COc1ccccc1-c1cccc(-c2c(O)c3cc(C#N)c(Cl)cc3[nH]c2=O)c1,Potency,Furin (Homo sapiens),inactive
same,Potency,[4],inactive
same,Potency,[2],49.4 µM (active)
CS(=O)(=O)c1cccc(CNc2nc(Nc3ccc4c(c3)CCC(=O)N4)ncc2C(F)(F)F)c1,Potency,[3],56.2 µM (active)
same,Potency,[2],inactive
same,Potency,[5],inactive
same,Potency,[6],inactive
Cc1cc(SCc2sc(-c3ccc(C(F)(F)F)cc3)nc2C)ccc1OCC(=O)O,Potency,Furin (Homo sapiens),inactive
same,Potency,[7],19.7 µM (active)
same,Potency,[8],2.48 µM (active)
same,Potency,[9],inactive
same,Potency,[5],3.55 µM (active)
NNCCc1ccccc1,Potency,[1],inactive
same,Potency,[2],inactive
Cc1cc2c(C(C)C)c(O)c(O)c(C=O)c2c(O)c1-c1c(C)cc2c(C(C)C)c(O)c(O)c(C=O)c2c1O,Potency,[3],56.2 µM (active)
same,Potency,[1],0.377 µM (active)
same,Potency,[8],2.51 µM (active)
same,Potency,[9],2.51 µM (active)
Cc1[nH]c(=O)c(C#N)cc1-c1ccncc1,Potency,[7],inactive
same,Potency,[4],inactive
same,Potency,[2],inactive
O=C(O)CCc1ccc(NCc2cccc(Oc3ccccc3)c2)cc1,Potency,[1],inactive
same,Potency,[2],inactive
CCCc1nn(C)c2c(=O)[nH]c(-c3cc(S(=O)(=O)N4CCN(C)CC4)ccc3OCC)nc12,Potency,[1],inactive
same,Potency,[2],inactive
same,Potency,[5],inactive
same,Potency,[6],inactive
Cc1cc(-c2ccc(CC(=O)Nc3ccc(-c4cccnc4)cc3)cc2)ccn1,Potency,[2],inactive
CC(C)c1onc(-c2c(Cl)cccc2Cl)c1COc1ccc(/C=C/c2cccc(C(=O)O)c2)c(Cl)c1,Potency,Furin (Homo sapiens),8.55 µM (active)
same,Potency,[7],24.1 µM (active)
same,Potency,[4],24.1 µM (active)
same,Potency,[2],6.7 µM (active)
O=C(C1CC1)N1CC[C@@H](Cn2c(-c3ccc(-c4ccc5occc5c4)cc3)nc3cnccc32)C1,Potency,Furin (Homo sapiens),15.2 µM (active)
same,Potency,[7],24.1 µM (active)
same,Potency,[4],24.1 µM (active)
same,Potency,[2],10.8 µM (active)
CC(C)C[C@H](NC(=O)[C@@H](O)[C@H](N)Cc1ccccc1)C(=O)O,Potency,[3],inactive
same,Potency,[1],inactive
same,Potency,[2],inactive
CCOc1ccc(Cc2cc([C@@H]3O[C@H](CO)[C@@H](O)[C@H](O)[C@@H]3O)ccc2Cl)cc1,Potency,[2],inactive
CCn1c(-c2nonc2N)nc2c(C#CC(C)(C)O)ncc(OC[C@H]3CCCNC3)c21,Potency,[2],inactive
CCCc1nc2c(C)cc(-c3nc4ccccc4n3C)cc2n1Cc1ccc(-c2ccccc2C(=O)O)cc1,Potency,Furin (Homo sapiens),24.1 µM (active)
same,Potency,[7],21.5 µM (active)
same,Potency,[4],inactive
same,Potency,[2],inactive
CS(=O)(=O)Oc1ccc2c(NC(N)=O)c(C(=O)c3ccc(Cl)cc3Cl)oc2c1,Potency,[2],inactive
CCc1cncnc1N1CCN(Cc2nc3ccc(C(F)(F)F)cc3[nH]2)CC1,Potency,[3],inactive
same,Potency,[1],inactive
same,Potency,[2],inactive
same,Potency,[5],inactive
same,Potency,[6],inactive
OCCn1cc(-c2cnc3nnn(Cc4ccc5ncccc5c4)c3n2)cn1,Potency,[8],inactive
same,Potency,[5],50.1 µM (active)
same,Potency,[6],inactive
COc1cc2c(cc1OC)CN(CCc1ccc(NC(=O)c3cccc4c(=O)c5cccc(OC)c5[nH]c34)cc1)CC2,Potency,[8],44.1 µM (active)
same,Potency,[5],39.8 µM (active)
same,Potency,[6],inactive
Cc1csc(NC(=O)c2sc3nc4c(c(C(F)(F)F)c3c2N)CCC4)n1,Potency,[2],inactive
same,Potency,[5],inactive
same,Potency,[6],inactive
O=C1CCCC2=C1C(c1[nH]ncc1Cl)N=C(Nc1nc3ccccc3o1)N2 (configuration not stated),Potency,[2],inactive
same,Potency,[5],inactive
same,Potency,[6],inactive
CCCS(=O)(=O)Nc1ccc(F)c(C(=O)c2c[nH]c3ncc(Cl)cc23)c1F,Potency,[2],inactive
same,Potency,[5],inactive
same,Potency,[6],inactive
COc1cc(Oc2ccnc3cc(OC)c(OC)cc23)ccc1NC(=O)NC(C)c1nccs1 (configuration not stated),Potency,[5],inactive
same,Potency,[6],inactive
COc1nc(-c2ccc3c(c2)OCO3)n(-c2ccc(NC(=O)CSc3ccccc3)cc2)n1,Potency,[2],inactive
same,Potency,[5],inactive
same,Potency,[6],inactive
CN(C)C(=O)c1ccc(S(=O)(=O)c2ccc(NC(=O)[C@@](C)(O)C(F)(F)F)c(Cl)c2)cc1,Potency,[2],inactive
same,Potency,[5],inactive
same,Potency,[6],inactive
N#CC[C@H](C1CCCC1)n1cc(-c2ncnc3[nH]ccc23)cn1,Potency,[2],24.1 µM (active)
same,Potency,[5],inactive
same,Potency,[6],inactive
CC(C)(N)C(=O)N[C@H](COCc1ccccc1)C(=O)N1CCC2(CC1)CN(S(C)(=O)=O)c1ccccc12,Potency,[2],inactive
same,Potency,[5],inactive
same,Potency,[6],inactive
Clc1ccc(Nc2nnc(Cc3ccncc3)c3ccccc23)cc1,Potency,[2],inactive
same,Potency,[6],inactive
Cc1n[nH]c(C)c1Cc1sc2c(c1C(=O)N1C[C@H](O)CO1)c(=O)n(C)c(=O)n2CC(C)C,Potency,[2],inactive
same,Potency,[6],inactive
COc1cc(F)c(F)c(Nc2ccc(I)cc2F)c1NS(=O)(=O)C1(C[C@H](O)CO)CC1,Potency,[2],inactive
same,Potency,[6],inactive
Cn1cc(-c2ccc3nnc(C(F)(F)c4ccc5ncccc5c4)n3n2)cn1,Potency,[5],inactive
same,Potency,[6],inactive
CCc1cc(Nc2nccc(-c3c(-c4ccc(OC)c(C(=O)Nc5c(F)cccc5F)c4)nc4ccccn34)n2)c(OC)cc1N1CCC(N2CCN(S(C)(=O)=O)CC2)CC1,Potency,[2],inactive
same,Potency,[5],inactive
same,Potency,[6],inactive
C[C@@H]1CN(Cc2ccc(F)cc2)[C@@H](C)CN1C(=O)c1cc2c(C(=O)C(=O)N(C)C)cn(C)c2cc1Cl,Potency,[2],inactive
same,Potency,[5],inactive
same,Potency,[6],inactive
COc1c(Cl)cc2c([nH]c3cnccc32)c1NC(=O)c1cccnc1C,Potency,[5],inactive
same,Potency,[6],inactive
CC(C)OC(=O)C1=CN(C(=O)c2ccc(F)c(F)c2)CC(C)(C)c2c1[nH]c1ccccc21,Potency,[2],inactive
same,Potency,[5],inactive
same,Potency,[6],inactive
Cc1cnc(Nc2ccc(OCCN3CCCC3)cc2)nc1Nc1cccc(S(=O)(=O)NC(C)(C)C)c1,Potency,[2],inactive
same,Potency,[5],inactive
same,Potency,[6],inactive
CCOc1cc(C(=O)Nc2ccc(Cl)c(-c3nc4ccccc4[nH]3)c2)cc(OCC)c1OCC,Potency,[5],inactive
same,Potency,[6],inactive
